The values below come from the antibiotic and cytotoxicity screens of Wong et al. (2023).

Screen size: about 39,000 compounds; about 1,500 (3.8%) were called active. For the sample, actives were picked, then their nearest neighbours and some compounds at random.

The assay concerns HSkMC (human skeletal muscle cells). In words: cytotoxicity call (relative viability < 0.9). The conditions noted are these: 10 µM.
As for `C[C@@H]1CCCCO[C@@H](CN(C)C(=O)c2ccccc2)[C@H](C)CN([C@H](C)CO)C(=O)c2cc(NC(=O)Nc3ccc(C(F)(F)F)cc3)ccc2O1`, the cytotoxicity call is “inactive”.

Take `C=CCC[C@@H](Cc1ccc(F)cc1)C(=O)OC[C@@H](NC(=O)[C@@H](CC=C)CC(=O)N(CCO)Cc1ccccc1)c1ccccc1`: the cytotoxicity call was “active”.

`C[C@H](CO)N1C[C@H](C)[C@@H](CN(C)C(=O)CN(C)C)Oc2cc(-c3cncnc3)ccc2S1(=O)=O`: the cytotoxicity call was “inactive”.

`CCS(=O)(=O)Nc1ccc2c(c1)/C(=C(/Nc1ccc(CN3CCCCC3)cc1)c1ccccc1)C(=O)N2`: the cytotoxicity call is “active”.

With `O=C(C[C@@H]1CC[C@@H]2[C@H](COC[C@H](O)CN2C(=O)Nc2ccc(F)cc2)O1)NCCCN1CCOCC1`, the cytotoxicity call was “inactive”.

With `COCC#Cc1cnc2c(c1)C(=O)N([C@H](C)CO)C[C@H](C)[C@H](CN(C)C(=O)Nc1ccc(OC)cc1)O2`, the cytotoxicity call is “inactive”.

In the case of `COc1ccc(NC(=O)Nc2cccc3c2O[C@H](CN(C)Cc2ccc(-c4ccccc4)cc2)[C@@H](C)CN([C@@H](C)CO)C3=O)cc1`, the cytotoxicity call was “active”.

Take `C[C@H]1CN([C@@H](C)CO)C(=O)c2cc(NC(=O)Nc3ccccc3)ccc2O[C@H]1CN(C)Cc1ccc(Cl)c(Cl)c1`: the cytotoxicity call is “active”.

For the molecule `C[C@H](CO)N1C[C@H](C)[C@H](CN(C)Cc2ccncc2)Oc2ccc(NC(=O)Nc3ccc(C(F)(F)F)cc3)cc2CC1=O`, the cytotoxicity call is “inactive”.

Consider `C[C@@H]1CCCCO[C@@H](CN(C)Cc2ccccc2)[C@H](C)CN([C@@H](C)CO)C(=O)c2cc(NC(=O)Cc3ccccc3)ccc2O1`, for which the cytotoxicity call is “inactive”.

As for `C[C@H](CO)N1C[C@H](C)[C@@H](CN(C)C(=O)CCCN(C)C)OCCCC[C@H](C)Oc2ccc(NC(=O)Nc3ccc(C(F)(F)F)cc3)cc2C1=O`, the cytotoxicity call is “inactive”.

Regarding `C[C@H]1O[C@@H](OC(=O)[C@]23CCC(C)(C)C[C@H]2C2=CC[C@H]4[C@@]5(C)CC[C@H](O[C@@H]6O[C@H](C(=O)O)[C@@H](O)[C@H](O[C@@H]7OC[C@@H](O)[C@H](O)[C@H]7O)[C@H]6O[C@@H]6O[C@H](CO)[C@H](O)[C@H](O)[C@H]6O)[C@@](C)(C=O)[C@@H]5CC[C@@]4(C)[C@]2(C)C[C@H]3O)[C@H](O[C@H]2O[C@@H](CO)[C@@H](O)[C@@H](O)[C@@H]2O)[C@@H](O)[C@H]1O[C@@H]1O[C@H](C)[C@@H](O[C@H]2OC[C@@H](O)[C@@H](O)[C@@H]2O)[C@H](O)[C@@H]1O`, the cytotoxicity call is “inactive”.

On to `C[C@@H]1CN([C@H](C)CO)C(=O)Cc2cc(NC(=O)Cc3cn(C)c4ccccc34)ccc2O[C@@H]1CN(C)Cc1ccc(Cl)c(Cl)c1`, for which the cytotoxicity call was “inactive”.

For the molecule `Cc1sc2[nH]cnc(=S)c2c1C`, the cytotoxicity call is “inactive”.

As for `CC(=O)N[C@H]1[C@H](Oc2nc3cc(C)ccc3o2)O[C@H](CO)[C@@H](O)[C@@H]1O`, the cytotoxicity call is “inactive”.

Turning to `C[C@H]1CN([C@@H](C)CO)C(=O)c2cc(NC(=O)CCCCCC(=O)Nc3ccccc3N)ccc2O[C@@H]1CN(C)S(C)(=O)=O`, the cytotoxicity call was “inactive”.

Consider `Cc1ccc(S(=O)(=O)N(C)C[C@H]2OCCCC[C@@H](C)Oc3ccc(NS(C)(=O)=O)cc3C(=O)N([C@H](C)CO)C[C@@H]2C)cc1`, for which the cytotoxicity call is “inactive”.

In the case of `C[C@@H]1CN([C@@H](C)CO)C(=O)c2cc(NC(=O)Nc3ccc(F)cc3)ccc2O[C@@H](C)CCCCO[C@H]1CN(C)CC1CCCCC1`, the cytotoxicity call was “inactive”.

As to `Cl.N=C(N)NC(=N)N1CCOCC1`, the cytotoxicity call was “inactive”.

Take `C[C@H](CO)N1C[C@H](C)[C@@H](CN(C)S(C)(=O)=O)Oc2ccc(NC(=O)Nc3ccc(C(F)(F)F)cc3)cc2CC1=O`: the cytotoxicity call was “inactive”.

As for `C[C@H]1CN([C@@H](C)CO)C(=O)c2cc(Br)cnc2O[C@H]1CN(C)Cc1ccccc1C(=O)O`, the cytotoxicity call was “inactive”.

Regarding `C[C@@H]1CN([C@@H](C)CO)C(=O)Cc2cc(NC(=O)Nc3ccc4c(c3)OCO4)ccc2O[C@@H]1CN(C)Cc1ccc(Cl)c(Cl)c1`, the cytotoxicity call was “inactive”.

For `C[C@H](CO)N1C[C@H](C)[C@@H](CN(C)Cc2ccncc2)Oc2ccc(NC(=O)Nc3ccc(C(F)(F)F)cc3)cc2CC1=O`, the cytotoxicity call is “active”.

For `C[C@H]1CN([C@@H](C)CO)C(=O)Cc2cc(NC(=O)C3CCCCC3)ccc2O[C@@H]1CN(C)C(=O)Nc1ccc(C(F)(F)F)cc1`, the cytotoxicity call is “inactive”.

As to `COc1ccc(CN(C)C[C@@H]2OCCCC[C@H](C)Oc3ccc(NC(=O)NC(C)C)cc3C(=O)N([C@H](C)CO)C[C@H]2C)cc1`, the cytotoxicity call is “inactive”.

In the case of `O=C(C[C@H]1CC[C@@H]2[C@H](COC[C@H](O)CN2S(=O)(=O)c2ccc(Cl)cc2)O1)NCCN1CCCCC1`, the cytotoxicity call is “inactive”.

Take `CC(C)NC(=O)N(C)C[C@H]1Oc2ccc(NC(=O)NC3CCCCC3)cc2C(=O)N([C@@H](C)CO)C[C@H]1C`: the cytotoxicity call is “inactive”.

As to `C[C@H]1CN([C@@H](C)CO)C(=O)c2cc(NC(=O)Nc3ccc4c(c3)OCO4)ccc2O[C@H]1CN(C)C(=O)Nc1cccc2ccccc12`, the cytotoxicity call was “inactive”.

As for `COc1ccc(S(=O)(=O)N(C)C[C@@H]2Oc3ccc(NC(=O)Cc4ccccc4)cc3C(=O)N([C@@H](C)CO)C[C@@H]2C)cc1`, the cytotoxicity call was “inactive”.

Consider `CC(C)=CCCC(C)(O)C1CC=C(C)CC1` (centres undefined), for which the cytotoxicity call was “active”.

In the case of `COC(=O)C[C@](O)(CCCC(C)(C)O)C(=O)O[C@@H]1C(OC)=C[C@]23CCCN2CCc2cc4c(cc2[C@H]13)OCO4`, the cytotoxicity call was “active”.

For the molecule `Cc1noc(C)c1S(=O)(=O)Nc1ccc2c(c1)C(=O)N([C@H](C)CO)C[C@@H](C)[C@@H](CN(C)Cc1ccc(C(F)(F)F)cc1)OCCCC[C@H](C)O2`, the cytotoxicity call is “inactive”.

On to `C[C@@H]1CN([C@H](C)CO)C(=O)c2cc(NS(=O)(=O)c3ccc(F)cc3)ccc2O[C@H]1CN(C)Cc1ccc(Cl)c(Cl)c1`, for which the cytotoxicity call was “active”.

For the molecule `O=C(CCc1cn(CC(=O)N2CCC3(CC2)C(=O)NCN3c2ccccc2)nn1)NO`, the cytotoxicity call is “inactive”.

Consider `CCCNC(=O)N1C[C@@H](C)[C@@H](OC)CN(C)C(=O)c2ccc(NS(=O)(=O)CC(F)(F)F)cc2OC[C@@H]1C`, for which the cytotoxicity call was “inactive”.

In the case of `C[C@@H]1CCCCO[C@@H](CN(C)C(=O)c2ccccc2)[C@@H](C)CN([C@H](C)CO)C(=O)c2cc(NS(=O)(=O)c3ccc(Cl)cc3)ccc2O1`, the cytotoxicity call is “inactive”.

Regarding `CC1CCC2(OC1)OC1CC3C4CCC5CC(O)CCC5(C)C4CCC3(C)C1C2C` (centres undefined), the cytotoxicity call was “inactive”.

With `O=C(c1ccccc1Cl)c1cccnc1-c1nnn(Cc2cc(C(F)(F)F)cc(C(F)(F)F)c2)c1-c1ccncc1`, the cytotoxicity call is “active”.

As for `C[C@@H]1CN([C@H](C)CO)C(=O)Cc2cc(NS(=O)(=O)c3cn(C)cn3)ccc2O[C@@H]1CN(C)C(=O)Nc1ccc(F)cc1`, the cytotoxicity call was “inactive”.

As for `COc1ccc2c3c(n(c2c1)C)[C@@H](CO)N(C[C@]13CCN(CC1)S(=O)(=O)C)C(=O)CN(C)C`, the cytotoxicity call is “inactive”.

As for `C[C@H]1CN=C(NS(=O)(=O)c2ccccc2)N1`, the cytotoxicity call was “inactive”.

With `COc1ccc(CN(C)C[C@H]2OCCCC[C@H](C)Oc3ccc(NC(=O)Nc4ccc(C(F)(F)F)cc4)cc3C(=O)N([C@@H](C)CO)C[C@@H]2C)cc1`, the cytotoxicity call was “active”.

Take `C[C@@H]1CN([C@H](C)CO)C(=O)c2cc(NC(=O)Nc3cccc4ccccc34)ccc2O[C@H]1CN(C)C(=O)Nc1cccc2ccccc12`: the cytotoxicity call is “inactive”.

Take `O=C(C[C@@H]1C=C[C@H](NC(=O)Nc2ccc3c(c2)OCO3)[C@H](CO)O1)NCCCN1CCOCC1`: the cytotoxicity call is “inactive”.

Regarding `C[C@@H]1CN([C@H](C)CO)C(=O)c2cc(NC(=O)Nc3ccc(C(F)(F)F)cc3)ccc2O[C@@H](C)CCCCO[C@@H]1CN(C)C(=O)Nc1cccc2ccccc12`, the cytotoxicity call is “inactive”.

Turning to `CCOC(=O)[C@H]1C/C=C/C[C@H](C(=O)OCC)C(=O)O[C@H]2[C@@H](OC)O[C@H](CO)[C@@H](OC(=O)Nc3ccc(Br)cc3)[C@@H]2OC1=O`, the cytotoxicity call was “active”.

Turning to `C[C@H]1CN([C@@H](C)CO)C(=O)c2cccc(NC(=O)Nc3ccccc3)c2O[C@@H]1CN(C)C(=O)Nc1ccc(C(F)(F)F)cc1`, the cytotoxicity call is “inactive”.

Take `COc1ccc(CN(C)C[C@H]2OCCCC[C@H](C)Oc3ccc(NS(=O)(=O)c4ccc(OC)cc4)cc3C(=O)N([C@H](C)CO)C[C@H]2C)cc1`: the cytotoxicity call is “inactive”.

On to `Cc1ccc(S(=O)(=O)Nc2cccc3c2O[C@@H](CN(C)S(=O)(=O)c2cccs2)[C@@H](C)CN([C@H](C)CO)C3=O)cc1`, for which the cytotoxicity call is “inactive”.

Regarding `C[C@@H]1CCCCO[C@H](CN(C)C(=O)Nc2ccc3c(c2)OCO3)[C@H](C)CN([C@@H](C)CO)C(=O)c2cc(NS(=O)(=O)c3ccc(F)cc3)ccc2O1`, the cytotoxicity call was “inactive”.

As to `Cc1ccc(S(=O)(=O)Nc2ccc3c(c2)C(=O)N([C@@H](C)CO)C[C@H](C)[C@H](CN(C)C(=O)Nc2ccccc2)OCCCC[C@H](C)O3)cc1`, the cytotoxicity call was “inactive”.

Regarding `Cc1noc(C)c1NC(=O)Nc1ccc2c(c1)C(=O)N([C@H](C)CO)C[C@@H](C)[C@@H](CN(C)Cc1ccccc1)OCCCC[C@@H](C)O2`, the cytotoxicity call was “inactive”.

In the case of `C=CCOC(=O)[C@H]1[C@@H]2C(=O)O[C@@H](c3ccccc3)[C@@H](c3ccccc3)N2[C@@H](c2ccc(OCCOC(=O)[C@@H]3C[C@@H]4C(=O)N[C@@H](CCCC[N+](C)(C)C)C(=O)N4[C@@H]3c3cccc(OCCO)c3)cc2)[C@]12C(=O)Nc1ccc(I)cc12`, the cytotoxicity call is “inactive”.

In the case of `CCO[C@H]1OC(C(=O)N2CCN(Cc3ccccc3)CC2)=C[C@@H](C)[C@@H]1CCCOC(=O)NCCCCCC(=O)NO`, the cytotoxicity call was “inactive”.

With `C[C@H](CO)N1C[C@H](C)[C@@H](CN(C)Cc2ccc(F)cc2)Oc2cc(C#CC3CC3)ccc2S1(=O)=O`, the cytotoxicity call is “inactive”.

Consider `CCOC(=O)c1c(CN2CCN(Cc3ccccc3)CC2)n(-c2ccccc2)c2cc(Br)c(OC)cc12`, for which the cytotoxicity call is “inactive”.

Take `C[C@@H]1CN([C@@H](C)CO)C(=O)Cc2cc(NC(=O)Cn3cnnn3)ccc2O[C@H]1CN(C)S(=O)(=O)c1cn(C)cn1`: the cytotoxicity call is “inactive”.

Regarding `C[C@@H]1CN([C@@H](C)CO)C(=O)c2cc(NC(=O)Cc3ccccc3)ccc2O[C@@H](C)CCCCO[C@@H]1CN(C)C(=O)Nc1cccc2ccccc12`, the cytotoxicity call was “inactive”.

For the molecule `CC(C)NC(=O)N(C)C[C@H]1OCc2cn(nn2)CCCC(=O)N([C@H](C)CO)C[C@H]1C`, the cytotoxicity call was “inactive”.

With `C[C@H]1CN([C@@H](C)CO)S(=O)(=O)c2ccc(C#CC3(O)CCCC3)cc2O[C@@H]1CN(C)C(=O)Nc1cccc(F)c1`, the cytotoxicity call was “active”.

`O=C(C[C@@H]1CC[C@H]2[C@@H](COC[C@H](O)CN2S(=O)(=O)c2ccc(Cl)cc2)O1)NCCN1CCCC1`: the cytotoxicity call was “inactive”.

`C[C@H]1CN([C@@H](C)CO)C(=O)c2cc(C#CCN(C)C)cnc2O[C@@H]1CN(C)C(=O)Nc1ccccc1F`: the cytotoxicity call is “inactive”.

Regarding `Cc1ccc(S(=O)(=O)Nc2ccc3c(c2)CC(=O)N([C@@H](C)CO)C[C@@H](C)[C@@H](CN(C)Cc2ccc(Cl)c(Cl)c2)O3)cc1`, the cytotoxicity call was “active”.

With `O=C1CNC(=O)N1C1CCNCC1`, the cytotoxicity call was “inactive”.

Consider `O=C1CN(S(=O)(=O)Cc2ccccc2)C[C@H]2[C@@H](c3ccc(C#Cc4ccc(F)cc4)cc3)[C@@H](CO)N12`, for which the cytotoxicity call is “inactive”.

As to `Cc1noc(C)c1NC(=O)Nc1ccc2c(c1)CC(=O)N([C@H](C)CO)C[C@H](C)[C@H](CN(C)Cc1ccc(C(F)(F)F)cc1)O2`, the cytotoxicity call is “inactive”.

On to `C[C@H]1CN([C@@H](C)CO)C(=O)c2cccc(NS(=O)(=O)c3ccc(F)cc3)c2O[C@H]1CN(C)C(=O)Nc1ccc(C(F)(F)F)cc1`, for which the cytotoxicity call is “inactive”.

`COc1ccc(NC(=O)Nc2ccc3c(c2)C(=O)N([C@H](C)CO)C[C@@H](C)[C@@H](CN(C)C(=O)NC(C)C)OCCCC[C@H](C)O3)cc1`: the cytotoxicity call was “inactive”.

Consider `C[C@@H]1CN([C@H](C)CO)C(=O)c2cc(C#CCN(C)C)cnc2O[C@@H]1CN(C)C(=O)c1ccc2c(c1)OCO2`, for which the cytotoxicity call is “inactive”.

Take `C[C@@H]1CN([C@H](C)CO)C(=O)Cc2cc(NC(=O)Nc3ccc(C(F)(F)F)cc3)ccc2O[C@H]1CN(C)Cc1ccc(C(=O)O)cc1`: the cytotoxicity call was “inactive”.

For the molecule `C[C@@H]1CN([C@@H](C)CO)C(=O)c2cc(NS(C)(=O)=O)ccc2O[C@@H]1CN(C)S(=O)(=O)c1ccccc1`, the cytotoxicity call is “inactive”.

With `O=C(C[C@@H]1C[C@@H]2c3cc(NC(=O)Nc4ccccc4F)ccc3O[C@@H]2[C@@H](CO)O1)NCc1ccc(Oc2ccccc2)cc1`, the cytotoxicity call was “inactive”.

With `Cc1noc(C)c1NC(=O)Nc1ccc2c(c1)C(=O)N([C@@H](C)CO)C[C@@H](C)[C@H](CN(C)Cc1ccc(C(F)(F)F)cc1)O2`, the cytotoxicity call is “inactive”.

Regarding `C[C@@H]1CN([C@@H](C)CO)C(=O)c2cc(C#CC(C)(C)O)cnc2O[C@H]1CN(C)C(=O)CN(C)C`, the cytotoxicity call was “inactive”.

Turning to `COc1ccc(NC(=O)Nc2ccc3c(c2)C(=O)N([C@H](C)CO)C[C@@H](C)[C@H](CN(C)Cc2ccc(C(F)(F)F)cc2)O3)cc1`, the cytotoxicity call is “inactive”.

In the case of `CCc1nc2ccc(C(=O)NC3CCN(Cc4ccccc4)CC3)cn2c1N(C)Cc1cc2ccccc2s1`, the cytotoxicity call is “active”.
